In PubChem BioAssay (Tox21):
Results filed as inconclusive are left out. A call without a number means that no potency is given here. A number with no mark means an inactive call. The source made the active and inactive calls. Unless noted, calls follow the shape of the dose curve; as a rule, active = well fitted curve in the direction sought with a large enough effect in the repeat runs; inconclusive = weak or mixed curves; inactive = no such curve, though single readings can be large; an effect the other way counts as inactive or inconclusive.

What was measured:
[1] = qHTS assay to identify small molecule antagonists of the retinoic acid receptor (RAR) signaling pathway (AID 1159552; also: nearly all actives have a fitted effect of over 50% in size; also: potency is read from the fitted curve at half-maximal effect)
How it was run: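 Luminescence from a RARE luciferase reporter in C3RL4 cells served as read-out. Cells received compounds together with 1 uM final retinol and incubated 6 hr at 37 C before detection reagent was added for 30 min at room temperature.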

[2] = qHTS assay to identify small molecule antagonists of the estrogen related receptor (ERR) signaling pathway from Tox21 library - cell viability counter screen (AID 1224834); also: nearly all actives have a fitted effect of over 30% in size; also: potency is read from the fitted curve at half-maximal effect
How it was run: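 In this quantitative HTS format, ERR cells receive compounds in DMSO and are incubated for 17.5 h at 37 C. Live-cell protease activity is then detected with CellTiter-Fluor.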

[3] = biological target: Luciferin 4-monooxygenase (Photinus pyralis) (UniProt P08659); test: qHTS assay to identify small molecule inhibitors of firefly luciferase (AID 1224835); also: series mostly up to about 120 µM; nearly all actives have a fitted effect of over 25% in size
Sequence of Luciferin 4-monooxygenase (Photinus pyralis) (P08659 whole entry, looked up): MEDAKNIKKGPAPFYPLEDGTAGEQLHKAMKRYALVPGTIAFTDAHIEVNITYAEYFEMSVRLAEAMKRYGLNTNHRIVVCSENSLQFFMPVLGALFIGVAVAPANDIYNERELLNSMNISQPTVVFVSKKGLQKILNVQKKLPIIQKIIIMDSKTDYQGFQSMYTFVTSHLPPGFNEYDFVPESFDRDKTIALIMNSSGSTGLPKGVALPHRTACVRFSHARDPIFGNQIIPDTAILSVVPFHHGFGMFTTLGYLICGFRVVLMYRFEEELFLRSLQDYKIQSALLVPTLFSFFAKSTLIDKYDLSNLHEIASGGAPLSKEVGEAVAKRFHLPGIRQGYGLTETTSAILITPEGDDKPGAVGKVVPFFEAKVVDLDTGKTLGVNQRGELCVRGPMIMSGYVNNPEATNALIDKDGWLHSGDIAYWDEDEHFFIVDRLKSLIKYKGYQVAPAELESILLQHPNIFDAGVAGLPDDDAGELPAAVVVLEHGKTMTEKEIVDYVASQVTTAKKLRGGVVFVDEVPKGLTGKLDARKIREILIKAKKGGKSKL
How it was run: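 Inhibition of purified Photinus luciferase is measured by luminescence. Substrate levels (D-luciferin, ATP) sit at their KM values. Each compound is tested in a concentration series.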

[4] = qHTS assay to identify small molecule agonists of the constitutive androstane receptor (CAR) signaling pathway - cell viability counter screen (AID 1224836); also: nearly all actives have a fitted effect of over 45% in size; also: potency is read from the fitted curve at half-maximal effect; as to viability change, negative = cytotoxic: series mostly up to about 92 µM
How it was run: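 Viability read-out: CellTiter-Fluor fluorescence after 23 h compound exposure at 37 C/5% CO2 in double-stable HepG2-CYP2B6-hCAR cells, with PK11195 present at 0.75 uM final; compounds tested in 15-point titration.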

[5] = qHTS assay to identify small molecule antagonists of the constitutive androstane receptor (CAR) signaling pathway - cell viability counter screen (AID 1224837); also: nearly all actives have a fitted effect of over 45% in size; also: potency is read from the fitted curve at half-maximal effect; as to activity change, negative = cytotoxicity: series mostly up to about 92 µM
How it was run: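 In quantitative HTS format, compounds at 15 concentrations were applied to HepG2 cells double-transfected with hCAR and CYP2B6-2.2kb under 50 nM CITCO stimulation; live-cell protease activity was read after 23 hr via CellTiter-Fluor.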

[6] = biological target: Nuclear receptor subfamily 1 group I member 3 (Homo sapiens) (UniProt Q14994); test: qHTS assay to identify small molecule antagonists of the constitutive androstane receptor (CAR) signaling pathway (AID 1224838); also: nearly all actives have a fitted effect of over 40% in size; also: potency is read from the fitted curve at half-maximal effect
Sequence of Nuclear receptor subfamily 1 group I member 3 (Homo sapiens) (Q14994 whole entry, looked up): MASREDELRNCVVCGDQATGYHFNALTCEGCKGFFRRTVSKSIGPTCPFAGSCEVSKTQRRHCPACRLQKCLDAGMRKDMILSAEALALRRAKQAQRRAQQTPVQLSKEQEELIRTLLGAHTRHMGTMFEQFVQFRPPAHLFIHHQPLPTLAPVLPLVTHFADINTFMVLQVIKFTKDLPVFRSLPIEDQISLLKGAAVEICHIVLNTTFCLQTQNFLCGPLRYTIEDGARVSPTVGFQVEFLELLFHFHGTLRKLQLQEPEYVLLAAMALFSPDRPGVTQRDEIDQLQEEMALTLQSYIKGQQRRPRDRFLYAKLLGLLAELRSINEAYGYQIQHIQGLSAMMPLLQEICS
How it was run: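 CITCO-stimulated (50 nM final) HepG2 cells stably transfected with hCAR and CYP2B6-2.2kb luciferase were exposed to compounds at 15 concentrations for 24 h at 37 C/5% CO2. A luciferase reagent was added and luminescence recorded after 30 min.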

[7] = qHTS assay to identify small molecule antagonists of the estrogen related receptor signaling pathway with the pleiotropic PPARgamma coactivator (PGC) from Tox21 10K library - cell viability counter screen (AID 1224840; active = well fitted cell-killing curve with a large enough effect in the repeat runs, not every such curve was filed as active; also: nearly all actives have a fitted effect of over 40% in size)
How it was run: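 Viability counter screen, PGC/ERR cells: 17.5 h compound exposure at 37 C, CellTiter-Fluor fluorescence endpoint.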

[8] = qHTS assay to identify small molecule agonists of the estrogen related receptor signaling pathway with the pleiotropic PPARgamma coactivator (PGC) from Tox21 10K library (AID 1224842); also: nearly all actives have a fitted effect of over 15% in size
How it was run: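 Luminescence from One-Glo (30 min, room temperature) measured after PGC/ERR cells had 18 h at 37 C with pinned compound (23 nL in DMSO). Cells had been seeded at 2,000 per well and pre-incubated 6 h.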

[9] = qHTS assay to identify small molecule agonists of the hypoxia (HIF-1) signaling pathway - cell viability counter screen (AID 1224844; calls by dose curve; also: nearly all actives have a fitted effect of over 50% in size)
How it was run: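 Same wells as the HIF-1 reporter screen; ME-180 cells carrying HRE-bla, 17 hr treatment at 37C; CellTiter-Glo luminescence read after 30 min at room temperature.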

[10] = qHTS assay to identify small molecule agonists of H2AX (AID 1224845; active = well fitted activation curve with a large enough effect in the signal ratio in the repeat runs, not every such curve was filed as active; the % refers to the signal ratio)
How it was run: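 Phospho-H2AX Ser139 measured by HTRF (ex 320 nm; em 665 and 620 nm) after 24 hr antibody incubation. Compounds, 15 concentrations, 0.76% DMSO, were applied to CHO-K1 cells for 3hr at 37C before lysis.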

[11] = biological target: Nuclear receptor subfamily 1 group I member 3 (Homo sapiens) (UniProt Q14994); test: qHTS assay to identify small molecule agonists of the constitutive androstane receptor (CAR) signaling pathway (AID 1224839);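 also: HepG2 cells stably carrying human CAR and a CYP2B6 luciferase reporter; series mostly up to about 92 µM; nearly all actives have a fitted effect of over 15% in size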
How it was run: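 Luminescence read-out (ONE-Glo, 30 min, room temperature) from double-stable HepG2-CYP2B6-hCAR cells exposed 24 h to 15-point compound series in presence of 0.75 uM PK11195 final.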

[12] = biological target: Thyrotropin receptor (Homo sapiens) (UniProt P16473); test: qHTS assay to identify small molecule agonists of the thyroid stimulating hormone receptor (TSHR) signaling pathway (AID 1224843; calls by dose curve; also: nearly all actives have a fitted effect of over 45% in size)
Sequence of Thyrotropin receptor (Homo sapiens) (P16473 whole entry, looked up): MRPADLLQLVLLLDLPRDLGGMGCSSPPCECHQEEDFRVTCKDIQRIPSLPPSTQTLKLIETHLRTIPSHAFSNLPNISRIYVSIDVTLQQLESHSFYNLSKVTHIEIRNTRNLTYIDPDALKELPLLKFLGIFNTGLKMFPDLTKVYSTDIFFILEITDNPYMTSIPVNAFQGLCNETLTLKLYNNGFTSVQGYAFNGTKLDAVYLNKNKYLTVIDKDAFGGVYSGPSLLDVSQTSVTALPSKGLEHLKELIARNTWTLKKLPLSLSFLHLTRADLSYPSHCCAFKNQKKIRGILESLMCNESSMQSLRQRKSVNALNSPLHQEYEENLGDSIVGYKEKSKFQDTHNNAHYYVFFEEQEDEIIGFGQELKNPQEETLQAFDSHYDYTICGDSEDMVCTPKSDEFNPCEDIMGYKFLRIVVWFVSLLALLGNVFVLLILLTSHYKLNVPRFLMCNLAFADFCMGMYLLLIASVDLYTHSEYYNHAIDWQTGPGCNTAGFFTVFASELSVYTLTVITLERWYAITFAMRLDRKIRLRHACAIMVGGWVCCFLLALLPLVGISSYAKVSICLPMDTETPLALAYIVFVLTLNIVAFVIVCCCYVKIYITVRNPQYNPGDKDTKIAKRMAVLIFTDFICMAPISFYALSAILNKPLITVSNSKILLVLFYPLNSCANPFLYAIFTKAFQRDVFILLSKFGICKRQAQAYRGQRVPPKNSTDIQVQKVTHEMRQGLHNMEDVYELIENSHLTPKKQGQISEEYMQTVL
How it was run: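 Agonist activity read as cAMP rise via d2/cryptate HTRF competition, 1 h room-temperature detection, in HEK293 cells expressing TSHR. Fifteen-point titrations, each run in triplicate, with a 30 min room-temperature incubation beforehand.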

[13] = qHTS assay to identify small molecule antagonists of the estrogen related receptor signaling pathway with the pleiotropic PPARgamma coactivator (PGC) from Tox21 10K library (AID 1224841; call rule not given here; also: series mostly up to about 92 µM; actives are mostly falling curves and most rising ones were filed inactive; nearly all actives have a fitted effect of over 50% in size)
How it was run: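 In the PGC/ERR line, DMSO solutions of test chemicals are pin-delivered to 2,000 cells/well six hours after dispensing. Following eighteen hours' incubation, One-Glo reagent is added and luminescence recorded.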

CCc1c(Br)c(Br)c(Br)c(Br)c1Br
Potency [1]: inactive | Potency [2]: inactive | Potency [3]: inactive | Potency [4]: inactive | Potency [5]: inactive | Potency [6]: inactive | Potency [7]: inactive | Potency [8]: inactive | Potency [9]: inactive | Potency [10]: inactive

CC(C)C(=O)OCc1ccccc1
Potency [1]: inactive | Potency [2]: inactive | Potency [3]: inactive | Potency [4]: inactive | Potency [5]: inactive | Potency [6]: inactive | Potency [11]: inactive | Potency [7]: inactive | Potency [12]: inactive | Potency [9]: inactive

CCCCN(C)C
Potency [1]: inactive | Potency [2]: inactive | Potency [3]: inactive | Potency [4]: inactive | Potency [5]: inactive | Potency [6]: inactive | Potency [11]: inactive | Potency [7]: inactive | Potency [12]: inactive | Potency [10]: inactive

CC(=O)c1ccccc1N
Potency [1]: inactive | Potency [2]: inactive | Potency [3]: inactive | Potency [4]: inactive | Potency [5]: inactive | Potency [6]: inactive | Potency [11]: inactive | Potency [7]: inactive | Potency [12]: inactive | Potency [9]: inactive | Potency [10]: inactive

CC(C)c1ccccc1N
Potency [1]: inactive | Potency [2]: inactive | Potency [3]: inactive | Potency [4]: inactive | Potency [5]: inactive | Potency [6]: inactive | Potency [7]: inactive | Potency [13]: inactive | Potency [8]: inactive | Potency [12]: inactive | Potency [9]: inactive | Potency [10]: inactive

OCCCc1cccnc1
Potency [1]: inactive | Potency [2]: inactive | Potency [3]: inactive | Potency [4]: inactive | Potency [5]: inactive | Potency [6]: inactive | Potency [11]: inactive | Potency [7]: inactive | Potency [12]: inactive | Potency [9]: inactive

CC(=O)O[C@@H]1C[C@@H]2CC[C@@]1(C)C2(C)C
Potency [1]: inactive | Potency [2]: inactive | Potency [3]: inactive | Potency [4]: inactive | Potency [5]: inactive | Potency [6]: inactive | Potency [11]: inactive | Potency [7]: inactive | Potency [12]: inactive | Potency [9]: inactive | Potency [10]: inactive

CC(C)(C)c1cc(CCC(=O)NCCCCCCNC(=O)CCc2cc(C(C)(C)C)c(O)c(C(C)(C)C)c2)cc(C(C)(C)C)c1O
Potency [1]: inactive | Potency [2]: inactive | Potency [3]: inactive | Potency [4]: inactive | Potency [5]: inactive | Potency [6]: 1.93 µM (active) | Potency [11]: inactive | Potency [7]: inactive | Potency [12]: inactive | Potency [9]: inactive | Potency [10]: inactive

OCCCS
Potency [1]: inactive | Potency [2]: inactive | Potency [3]: inactive | Potency [4]: inactive | Potency [5]: inactive | Potency [6]: inactive | Potency [7]: inactive | Potency [12]: inactive

CN(C)CCN1CCOCC1
Potency [1]: inactive | Potency [2]: inactive | Potency [3]: inactive | Potency [4]: inactive | Potency [5]: inactive | Potency [6]: inactive | Potency [11]: inactive | Potency [7]: inactive | Potency [12]: inactive | Potency [9]: inactive | Potency [10]: inactive

O=C[C@H](O)[C@H](O)[C@H](O)CO
Potency [1]: inactive | Potency [2]: inactive | Potency [3]: inactive | Potency [4]: inactive | Potency [5]: inactive | Potency [6]: inactive | Potency [7]: inactive | Potency [12]: inactive | Potency [9]: inactive

Cc1c(C(=O)O)cccc1[N+](=O)[O-]
Potency [1]: inactive | Potency [2]: inactive | Potency [3]: inactive | Potency [4]: inactive | Potency [5]: inactive | Potency [6]: inactive | Potency [11]: inactive | Potency [7]: inactive | Potency [12]: inactive | Potency [9]: inactive | Potency [10]: inactive

OCCC(O)CO (stereo unspecified)
Potency [1]: inactive | Potency [2]: inactive | Potency [3]: inactive | Potency [4]: inactive | Potency [5]: inactive | Potency [6]: inactive | Potency [11]: inactive | Potency [7]: inactive | Potency [12]: inactive | Potency [9]: inactive | Potency [10]: inactive

O=C=NCc1cccc(CN=C=O)c1
activity, negative = inhibition [1]: 6.56% [at 19 µM] | viability change, negative = cytotoxic [2]: 0.396% [at 19 µM] | activity change, negative = inhibition [3]: 3.61% [at 23.6 µM] | viability change, negative = cytotoxic [4]: -4.88% [at 19 µM] | activity change, negative = cytotoxicity [5]: -0.191% [at 19 µM] | activity, negative = inhibition [6]: -4.42% [at 19 µM] | activation [11]: -1.77% [at 19 µM] | viability change, negative = cytotoxic [7]: -5.21% [at 19 µM] | activation [12]: 1.05% [at 19 µM] | activity change, negative = cytotoxicity [9]: 6.46% [at 15.8 µM] | activation (H2AX phosphorylation) [10]: -2.62% [at 31.6 µM]

CC(=O)C=O
Potency [1]: inactive | Potency [2]: inactive | Potency [3]: inactive | Potency [4]: inactive | Potency [5]: inactive | Potency [6]: inactive | Potency [11]: inactive | Potency [7]: inactive | Potency [9]: inactive | Potency [10]: inactive

O=C1NCCN1CCN1CCC(c2cn(-c3ccc(F)cc3)c3ccc(Cl)cc23)CC1
Potency [1]: 26.6 µM (active) | Potency [2]: 26.6 µM (active) | Potency [3]: inactive | Potency [4]: 11.9 µM (active) | Potency [5]: 11.9 µM (active) | Potency [6]: 11.9 µM (active) | Potency [11]: inactive | Potency [13]: inactive

CCCC(O)C(O)CO (stereo unspecified)
Potency [1]: inactive | Potency [2]: inactive | Potency [3]: inactive | Potency [4]: inactive | Potency [5]: inactive | Potency [6]: inactive | Potency [11]: inactive | Potency [7]: inactive | Potency [12]: inactive | Potency [9]: inactive | Potency [10]: inactive

Cc1cccc(Br)c1
Potency [1]: inactive | Potency [2]: inactive | Potency [3]: inactive | Potency [4]: inactive | Potency [5]: inactive | Potency [6]: inactive | Potency [7]: inactive | Potency [12]: inactive

OCCCCl
Potency [1]: inactive | Potency [2]: inactive | Potency [3]: inactive | Potency [4]: inactive | Potency [5]: inactive | Potency [6]: inactive | Potency [7]: inactive | Potency [8]: inactive | Potency [12]: inactive | Potency [9]: inactive | Potency [10]: inactive

CC1CNCC(C)O1 (stereo unspecified)
Potency [1]: inactive | Potency [2]: inactive | Potency [3]: inactive | Potency [4]: inactive | Potency [5]: inactive | Potency [6]: inactive | Potency [11]: inactive | Potency [7]: inactive | Potency [12]: inactive | Potency [9]: inactive | Potency [10]: inactive

N[C@@H](CSSC[C@H](N)C(=O)O)C(=O)O
activity, negative = inhibition [1]: 36.8% [at 0.349 µM] | viability change, negative = cytotoxic [2]: 4.71% [at 0.349 µM] | activity change, negative = inhibition [3]: -0.457% [at 0.435 µM] | viability change, negative = cytotoxic [4]: 5.67% [at 0.349 µM] | activity change, negative = cytotoxicity [5]: -3.15% [at 0.349 µM] | activity, negative = inhibition [6]: -10.8% [at 0.349 µM] | viability change, negative = cytotoxic [7]: 6.11% [at 0.349 µM] | activation [8]: 4.81% [at 0.349 µM] | activation [12]: 2.51% [at 0.349 µM] | activity change, negative = cytotoxicity [9]: 25.3% [at 0.29 µM]

CCC1CCCCC1
Potency [1]: inactive | Potency [2]: inactive | Potency [3]: inactive | Potency [4]: inactive | Potency [5]: inactive | Potency [6]: inactive | Potency [7]: inactive | Potency [8]: inactive | Potency [12]: inactive | Potency [9]: inactive | Potency [10]: inactive
